Results published in PubChem BioAssay AID652257 (The Scripps Research Institute Molecular Screening Center, 2013).
Out of some 370,000 compounds screened, about 4,800 (1.3%) were called active. The sample holds actives, similar compounds and a random draw of the others, so the mix is not that of the screen.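 How the source made its calls: active means inhibition above about 21% made by adding two undisclosed values (limit read from the data); inactive means the rest.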

target: Protein arginine N-methyltransferase 1 (Homo sapiens) (UniProt Q99873); experiment: PRMT1 methyltransferase inhibitors, primary screen, biochemical, fluorescence polarization (AID 652257); settings: recombinant PRMT1, activity-based probe fluorescence polarization; at 2.79 µM; hits give high values
Sequence (Q99873 whole entry, looked up): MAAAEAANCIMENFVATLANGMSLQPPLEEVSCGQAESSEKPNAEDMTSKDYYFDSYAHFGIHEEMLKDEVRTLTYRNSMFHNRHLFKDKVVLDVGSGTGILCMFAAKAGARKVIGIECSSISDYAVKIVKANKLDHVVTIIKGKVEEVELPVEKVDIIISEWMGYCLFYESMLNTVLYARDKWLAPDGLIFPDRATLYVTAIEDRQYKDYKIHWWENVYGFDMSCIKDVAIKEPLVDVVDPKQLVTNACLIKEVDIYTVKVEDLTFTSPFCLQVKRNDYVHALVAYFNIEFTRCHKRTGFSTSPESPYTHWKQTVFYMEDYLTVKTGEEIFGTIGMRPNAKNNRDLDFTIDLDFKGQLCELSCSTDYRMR

| SMILES | inhibition |
| --- | --- |
| O=C(Nc1cccc(F)c1)c1coc(=O)c(Br)c1 | 5.43% (inactive) |
| CCOCc1c(C(=O)N2CCN(Cc3ccc(Br)s3)CC2)oc2ccccc12 | -1.1% (inactive) |
| O=C(NC(Cc1ccccc1)C(=O)O)/C(=C\c1ccccc1)NC(=O)c1ccco1 (configuration not stated) | -0.14% (inactive) |
| Cc1ccc2nc(SCc3nnc(-c4ccccc4[N+](=O)[O-])o3)c(C#N)cc2c1 | -0.9% (inactive) |
| C=C(C)C#CC(Cc1ccccc1)NCC1CC1 (configuration not stated) | 7.99% (inactive) |
| Cc1cc(C)c(/C=C2\C(=O)Nc3ccccc32)[nH]1 | 64.8% (active) |
| CCOC(=O)c1cc2c(ccn2C)n1CC(=O)N1CCC(C)CC1 | 1.01% (inactive) |
| COc1ccc(CSc2nnc(SCC(=O)Nc3ccccc3C(F)(F)F)s2)cc1 | -1.07% (inactive) |
| CN1CCc2nc(SC(C(=O)O)c3ccccc3)c(C#N)c(-c3cccs3)c2C1 (configuration not stated) | 11.9% (inactive) |
| COC(=O)[C@]1(C#N)CC(=O)N(CC2CCCCC2)[C@@H]1c1ccccc1 | -3.09% (inactive) |
| COc1ccc(NC2=CC(=S)NC(C)(C)C2)cc1 | 33.8% (active) |
| COc1ccc(CN(CCN2CCOCC2)C(=O)c2ccc(C)cc2)cc1OC | 2.63% (inactive) |
| Cc1ccc(-n2c(SCC(=O)Nc3ccc(S(=O)(=O)Nc4nccs4)cc3)nnc2-c2ccncc2)cc1 | -1.23% (inactive) |
| Cc1ccc(C)c(S(=O)(=O)N(C)c2ccc(OC(=O)C3CCN(C(=O)c4ccc(F)cc4)CC3)cc2)c1 | 0.47% (inactive) |
| COc1ccccc1C1C(C#N)=C(N)Oc2c1c(-c1ccccc1)nn2-c1ccccc1 (configuration not stated) | 5.44% (inactive) |
| CC(NC(=O)Nc1ccccc1)C(c1cccs1)N1CCN(c2ccccc2)CC1 (configuration not stated) | 0.36% (inactive) |
| C/C(=N/Nc1nc(-c2ccccc2)c(CC(=O)O)s1)c1ccccc1 | 23.7% (active) |
| CC(C)CCC(=O)Nc1cc(S(=O)(=O)N2CCOCC2)ccc1N1CCCC1 | -0.42% (inactive) |
| O=C(c1cc(-c2ccco2)nc2ccccc12)N(Cc1nnc(-c2ccc(Cl)cc2)o1)C1CC1 | 22.5% (active) |

| SMILES | inhibition |
| --- | --- |
| Oc1c(C=Nc2cccc3nsnc23)ccc2ccccc12 | 27.2% (active) |
| COc1ccc(Cc2nnc(SCC(=O)N(c3ccccc3)C(C)C)n(N)c2=O)cc1 | -6.66% (inactive) |
| COc1ccc(C(=O)C(C)OC(=O)c2cccc(S(=O)(=O)Nc3c(C)n(C)n(-c4ccccc4)c3=O)c2)cc1 (configuration not stated) | -2.91% (inactive) |
| Cc1ccc(/C=C/C(=O)Nc2ccc([N+](=O)[O-])c(NC(=O)/C=C/c3ccc(C)o3)c2)o1 | 41.1% (active) |
| COC(=O)c1ccc(CNC(=O)Cn2cc(C)c(=O)[nH]c2=O)cc1 | 3.88% (inactive) |
| COc1ccc(-c2cc3c(c4c2ccn4C)C2CCC3C2)cn1 (configuration not stated) | 32.2% (active) |
| O=C(Oc1ccc(Br)cc1C(=S)N1CCOCC1)c1cccc([N+](=O)[O-])c1 | 5.11% (inactive) |
| CCOC(=O)[C@]12CCCCC/C=C\1N(Cc1ccc(OC)cc1)C(=O)[C@H]2CC(=O)N1CCOCC1 | 0.54% (inactive) |
| C=CCN(Cc1ccc2c(c1)OCO2)C(C#CC1CC1)C(C)(C)C (configuration not stated) | 1.88% (inactive) |
| Nn1c(SCC(=O)Nc2cccc3ccccc23)nnc1-c1cc(-c2ccc(F)cc2)n[nH]1 | 2.17% (inactive) |
| Cc1ccc(OCC(=O)c2cc(C)n(Cc3ccco3)c2C)c([N+](=O)[O-])n1 | 1.18% (inactive) |
| COC(=O)CNC(c1ccccc1Cl)c1cc(Br)ccc1NC(=O)CCN1CCOCC1 (configuration not stated) | 21.5% (active) |
| O=S(=O)(c1ccc(Sc2nnc3ccccn23)nc1)N1CCOCC1 | 65.8% (active) |
| Cc1cccc(C)c1NC(=O)N1CC(C)OC(C)C1 (configuration not stated) | 1.08% (inactive) |
| CCN(C(=O)CSc1cccc[n+]1[O-])c1ccccc1 | -2.83% (inactive) |
| O=C(NCc1cccnc1)c1cnc2ccccc2n1 | -0.09% (inactive) |
| O=C(c1ccc(S(=O)(=O)NCc2ccco2)cc1)N1CCN(c2ccccc2)CC1 | -5.34% (inactive) |
| COc1ccc(CN2C(=O)C(CC(=O)NCCCCc3ccccc3)CC(C(=O)N3CCOCC3)=C2C)cc1 (configuration not stated) | -9.04% (inactive) |
| O=C(COC(=O)c1ccc2c(c1)OCCO2)NCc1ccccc1Cl | -2.85% (inactive) |

| SMILES | inhibition |
| --- | --- |
| Cn1c(=O)c([N+](=O)[O-])c(Oc2ccccc2)c2ccccc21 | 5.71% (inactive) |
| O=C(Nc1nc(-c2ccco2)c(-c2ccco2)s1)c1ccco1 | 51.8% (active) |
| Cc1ccc(S(=O)(=O)N2CCN(C)CC2)cc1C(=O)NC1CCCCC1 | 3.5% (inactive) |
| O=C(CSc1nnc(COc2ccccc2)n1Cc1ccco1)c1ccc2ccccc2c1 | 4.78% (inactive) |
| COc1ccc(N2C(=O)CC(Nc3ccc(F)cc3)C2=O)c([N+](=O)[O-])c1 (configuration not stated) | 2% (inactive) |
| CCc1c(O)nc(SCC(=O)Nc2ccccc2)n(C(C)CC)c1=O (configuration not stated) | 17% (inactive) |
| CC(CCN1CCC(C(O)(c2ccccc2)c2ccccc2)CC1)Oc1ccc([N+](=O)[O-])cc1Cl (configuration not stated) | -5.87% (inactive) |
| Oc1ccc(N2CCN(C(=S)NCc3ccccc3)CC2)cc1 | 23.4% (active) |
| CCOC(=O)[C@]12CCCCC/C=C\1N(Cc1ccc(OC)cc1)C(=O)[C@H]2CC(=O)NCc1ccc(C)o1 | 11.7% (inactive) |
| Cc1ccc(NC(=O)CSc2nn3c(=O)c(C)nnc3s2)cc1Cl | 1.57% (inactive) |
| Cc1ccc(-n2c(N)c(C(=O)N3CCOCC3)sc2=S)c(C)c1 | 2.33% (inactive) |
| COc1c(Br)cc2c(C)c(C(=O)N3CCOCC3)oc2c1Br | -2.82% (inactive) |
| CCCC(=O)NC(Nc1ccccc1OC)C(Cl)(Cl)Cl (configuration not stated) | 1.36% (inactive) |
| O=S1(=O)c2ccc(Br)cc2OC[C@H](Cc2ccccc2)N1Cc1cn(Cc2ccccc2)nn1 | 4.16% (inactive) |
| COc1cccc(-c2nn(-c3ccccc3)cc2/C=C(\C#N)C(=O)NCCCn2ccnc2)c1 | -2.79% (inactive) |
| Cc1c(NS(=O)(=O)c2cc(C(=O)NCCc3ccc(F)cc3)cc(Cl)c2Cl)c(=O)n(-c2ccccc2)n1C | -3.45% (inactive) |
| CCCCCN(C(=O)NC(=O)Nc1ccccc1OC)S(C)(=O)=O | 5.33% (inactive) |
| Cc1nc(CNc2ncnc3ccc(-c4ccc5c(c4)OCO5)cc23)cs1 | 6.73% (inactive) |
| COc1cc(Cl)cc(C2NC(=O)NC(C)=C2C(=O)NCc2ccccc2)c1O (configuration not stated) | 0.85% (inactive) |
